Measured values published in PubChem BioAssay (NCI).
This is part of a sample that, as a whole, favours compounds with a hit. Of some 83,000 tested, about 20% had one in any assay.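 A percent growth of 40 corresponds to 60% growth inhibition; 0 means no net growth; -100 means all cells died. Active threshold: below 10.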 Unmarked numbers belong to inactive results. The source made the active and inactive calls.

What was measured:
Assay in all cases: NCI-60 one-dose screen, 48 h (100 = growth as untreated, 0 = no growth, -100 = all killed)
Settings in all cases: 10 µM unless noted
BT-549 breast = test system: BT-549 breast
MDA-MB-435 melanoma = test system: MDA-MB-435 melanoma
SW-620 colon = test system: SW-620 colon
MCF7 breast = test system: MCF7 breast
HCT-116 colon = test system: HCT-116 colon
HCC-2998 colon = test system: HCC-2998 colon
KM12 colon = test system: KM12 colon

Compound	growth (BT-549 breast)	growth (MDA-MB-435 melanoma)	growth (SW-620 colon)	growth (MCF7 breast)	growth (HCT-116 colon)	growth (HCC-2998 colon)	growth (KM12 colon)
COc1cc2cc(c1Cl)N(C)C(=O)C[C@H](OC(=O)[C@H](C)N(C)C(=O)CCS)C[C@]1(C)O[C@H]1[C@H](C)[C@@H]1C[C@@](O)(NC(=O)O1)[C@H](OC)/C=C/C=C(\C)C2	21.9%	-16.4% (active)	18.5%	11.4%	2.39% (active)	8.58% (active)	16.1%
C=C1C(=O)O[C@H]2[C@H]1CC/C(C=Nc1c(N)cc(F)cc1Br)=C\CC[C@@]1(C)O[C@@H]21	84.8%	83.2%	26.5%	24.4%	48.2%	109%	98.8%
COC(=O)c1ccc(NC(=O)CSc2nc(-c3ccc(F)cc3)nc3ccccc23)cc1	81.5%	68.1%	79.6%	61.1%	49.8%	102%	73.9%
COCCOC(=O)COc1ccc(OC)cc1	103%	89.8%	93.5%	97.3%	106%	111%	100%
CC1(C)Cc2c(Br)c(Br)c(Br)c(OCC(O)CN3CCOCC3)c2O1 (centres undefined)	78%	87.5%	94.5%	114%	77.9%	95.9%	95%
COc1cc2nc3c(=O)n(CCN(C)C)cnn3c(=O)c2cc1OC	98.6%	97.3%	97%	95.9%	101%	99.3%	95.1%
COc1ccccc1Nc1nnc(-c2ccc(Cl)cc2)o1	56.9%	-5.9% (active)	20.9%	17.1%	34.1%	82%	23.9%
O=C1Nc2ccccc2C12C=C(c1ccccc1)Nc1c2c(-c2ccccc2)nn1-c1ccccc1 (centres undefined)	70.1%	65.1%	75.6%	39%	48.6%	72.3%	56.1%
NC[C@@H]1CCN(c2cc3c(cc2F)c(=O)n(N)c(=O)n3Cc2ccc(-c3ccccc3)cc2)C1	69.3%	76.6%	84.2%	79.4%	65.3%	96%	96.9%
Cc1[nH]c(N=Nc2ccccc2)nc1N=Nc1ccccc1	37.7%	37.1%	31.7%	15.3%	11.1%	26.3%	35.1%
CCCS(=O)(=O)Nc1ccc(F)c(C(=O)c2c[nH]c3ncc(-c4ccc(OCCCC5CCCCN5)nc4)cc23)c1F (centres undefined)	57.5%	25.9%	116%	69.4%	70%	108%	103%
CCCCc1n(Cc2ccc3ccccc3c2)c2ccccc2[n+]1Cc1ccc2ccccc2c1	-74% (active)	-93.6% (active)	-79.8% (active)	-85.6% (active)	-83.2% (active)	-80.6% (active)	-82.9% (active)
CC1CCN(CCCCCOc2ccc3oc4ccccc4c(=O)c3c2)CC1	80.3%	79.9%	81.7%	68.3%	52.7%	79.5%	69.9%
O=C1NN(c2ccccc2)C(c2ccc3c(c2)OCO3)N2CCC[C@@H]12 (some centres undefined)	114%	105%	105%	87.5%	94.3%	82.2%	98.8%
COc1ccc([C@H]2[C@@H](F)C(=O)N2c2cc(OC)c(OC)c(OC)c2)cc1F	15.3%	0.354% (active)	28.7%	12.8%	5.59% (active)	32.9%	10.7%
CC1CCN(CCCCCOc2ccc3oc4cc(Cl)ccc4c(=O)c3c2)CC1	81.8%	3.73% (active)	36.8%	45.9%	23.3%	79.3%	49.5%
O=C(CCCCCCCCC(=O)Nc1cccc(C2=NCCN2)c1)Nc1cccc(C2=NCCN2)c1	92.2%	99.2%	97.1%	49.9%	98.3%	95.7%	95.5%
C#CCN(CCCOc1ccc(Cl)cc1Cl)CCCSC(=O)CCCCCN1/C(=C\C=C2/CCCC(/C=C/C3=[N+](CCCCCC(=O)[O-])c4ccccc4C3(C)C)=C2Cl)C(C)(C)c2ccccc21	-34.2% (active)	-60.1% (active)	3.31% (active)	6.92% (active)	9.39% (active)	40.3%	6.88% (active)
O=C1CC23OC4ON=C(Br)C4C2C(O)c2ccccc2N13 (centres undefined)	105%	111%	101%	88.5%	94.5%	103%	100%
C[C@H](Oc1cc(-c2cnn(C3CCNCC3)c2)cnc1N)c1c(Cl)ccc(F)c1Cl	75.7%	66.1%	79.5%	37.6%	31.9%	66%	50.6%
O=C(Nc1ccc(N=Cc2ccccc2O)cc1)NC1C=c2ccccc2=CC1 (centres undefined)	86.6%	104%	105%	92.6%	104%	100%	103%
Cc1nccc2c3ccc(OCc4cn(-c5ccc(Br)cc5)nn4)cc3n(CC(C)C)c12	54.4%	61.3%	48%	31.2%	23%	70.3%	44.8%
COc1ccc(-n2cc(COc3ccc4c5ccnc(C)c5n(CC(C)C)c4c3)nn2)cc1	66%	87.3%	78.9%	54.3%	50.5%	85.1%	80.2%
O=C1CC(c2ccc(O)c(O)c2)Oc2cc(O)c([C@@H]3O[C@H](CO)[C@@H](O)[C@H](O)[C@H]3O)c(O)c21 (some centres undefined)	102%	105%	98.4%	108%	93.9%	108%	109%
Cc1c(Cl)cccc1NC(=O)c1sc2nc3c(cc2c1N)CCCCCC3	11.2%	-19.5% (active)	21.4%	15.1%	5.07% (active)	52.2%	19.1%
Cc1cc(C)cc(Nc2nccc(-c3c(-c4ccc(F)cc4)ncn3C3CCNCC3)n2)c1	17.7%	-78.8% (active)	-28% (active)	-8.14% (active)	-98.8% (active)	-60.2% (active)	11.8%
COc1ccc(/C=C/C(=O)/C=C(/C=C/c2ccc(OC)c(OC)c2)OB(F)F)cc1OC	44.3%	8.23% (active)	-21.8% (active)	20.1%	-45.6% (active)	102%	36.1%
